Results published in PubChem BioAssay (NCI).
This is part of a sample that, as a whole, favours compounds with a hit. Of some 83,000 tested, about 20% had one in any assay.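 Single-concentration screen, 48 h exposure, 96-well plates. Endpoint: percent growth. Below 10 = active.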 Values without a mark were called inactive. Activity calls are given as the source filed them.

What was measured:
Assay in all cases: NCI-60 one-dose screen, 48 h (100 = growth as untreated, 0 = no growth, -100 = all killed)
Settings in all cases: 10 µM unless noted
NCI-H23 lung = test system: NCI-H23 lung
NCI-H226 lung = test system: NCI-H226 lung
NCI-H322M lung = test system: NCI-H322M lung
HOP-62 NSCLC = test system: HOP-62 NSCLC
NCI-H460 lung = test system: NCI-H460 lung
HOP-92 NSCLC = test system: HOP-92 NSCLC
NCI-H522 lung = test system: NCI-H522 lung
A549/ATCC NSCLC = test system: A549/ATCC NSCLC
786-0 renal = test system: 786-0 renal
COLO 205 colon = test system: COLO 205 colon
DU-145 prostate = test system: DU-145 prostate
K-562 leukemia = test system: K-562 leukemia
MALME-3M melanoma = test system: MALME-3M melanoma
MDA-MB-231 breast = test system: MDA-MB-231 breast
RXF 393 renal = test system: RXF 393 renal
SF-268 CNS = test system: SF-268 CNS
SF-295 CNS = test system: SF-295 CNS
SF-539 CNS = test system: SF-539 CNS
UACC-257 melanoma = test system: UACC-257 melanoma

Compound	growth (NCI-H23 lung)	growth (NCI-H226 lung)	growth (NCI-H322M lung)	growth (HOP-62 NSCLC)	growth (NCI-H460 lung)	growth (HOP-92 NSCLC)	growth (NCI-H522 lung)	growth (A549/ATCC NSCLC)	growth (786-0 renal)	growth (COLO 205 colon)	growth (DU-145 prostate)	growth (K-562 leukemia)	growth (MALME-3M melanoma)	growth (MDA-MB-231 breast)	growth (RXF 393 renal)	growth (SF-268 CNS)	growth (SF-295 CNS)	growth (SF-539 CNS)	growth (UACC-257 melanoma)
Ic1ccc2[nH]cc(SSc3c[nH]c4ccc(I)cc34)c2c1	17.9%	24.9%	57.8%	30.4%	-11.5% (active)	-6.72% (active)	-48% (active)	21.8%	41.6%	-37.1% (active)	72.5%	9.29% (active)	73.2%	7.64% (active)	46.4%	-18.1% (active)	-19.1% (active)	21.3%	34.6%
CCN(CC)c1ccc2cc(NC(=O)OCCNC(=O)CCNC(=O)[C@H](CC(C)C)NC(=O)C(C)(C)NC(=O)C(C)(C)NC(=O)[C@H](CC(C)C)NC(=O)CCNC(=O)C(C)(C)NC(=O)[C@H](CC(C)C)NC(=O)CCNC(=O)[C@@](C)(CC)NC(=O)[C@H](C)NC(=O)CCNC(=O)C(C)(C)NC(=O)[C@H](C)NC(=O)[C@@H]3CCCN3C(=O)[C@@](C)(CC)NC(=O)[C@H](Cc3ccccc3)NC(=O)C3CCCN3C(=O)C(C)(C)NC(=O)C3CCCN3C(=O)C(C)(C)NC(C)=O)c(=O)oc2c1 (stereo not given in full)	-85.9% (active)	-65.9% (active)	-80.3% (active)	-86.7% (active)	-76.9% (active)	-95.8% (active)	-82.3% (active)	-76% (active)	-94.8% (active)	-81.1% (active)	-100% (active)	-59.5% (active)	-80.4% (active)	-83.2% (active)	-82% (active)	-94.6% (active)	-84.7% (active)	-84.7% (active)	-89.4% (active)
COc1ccc2c(c1)C(C)Cc1c(Cl)nc(C)nc1N2C (stereo not given)	25.8%	38.6%	58.8%	29.4%	12.3%	41.7%	-17% (active)	21.8%	38.2%	-20.9% (active)	34%	11.7%	80.7%	19%	-0.792% (active)	43.2%	7.77% (active)	4.64% (active)	78.1%
O=S(=O)(c1ccc(N/N=C\c2ccccc2Cl)cc1)c1ccc(N/N=C/c2ccccc2Cl)cc1	86.8%	74.9%	94.2%	88%	71.2%	31.2%	84.8%	85.2%	98.4%	97.1%	92.1%	86.1%	94.6%	81.6%	106%	67.8%	89.6%	89.7%	92.1%
Cc1cccc(C[C@H](NC(=O)Nc2ccc(Cl)cc2F)C(=O)N[C@@H]2C(=O)N3C[C@H](O)C[C@H]3C(=O)N3CCCC[C@H]3C(=O)N[C@@H](C)C(=O)N3C[C@H](C)C[C@H]3C(=O)O[C@H]2C)c1	25.7%	20.9%	34%	24%	2.42% (active)	-7.02% (active)	14.7%	17.9%	11%	-30.9% (active)	15.1%	12.5%	7.7% (active)	-32.6% (active)	-18.1% (active)	11.6%	-21.3% (active)	7.42% (active)	14.9%
C=C(C)[C@@H]1CC[C@]2(C)[C@H](CC[C@@H]3[C@@H]([C@@](C)(O)CCC=C(C)C)CC[C@]32C)[C@@]1(C)CCC(=O)O	-5.71% [100 µM] (active)	-41.5% [100 µM] (active)	-6.31% [100 µM] (active)	-61.4% [100 µM] (active)	-34.9% [100 µM] (active)	-49.4% [100 µM] (active)	-13.6% [100 µM] (active)	14.9% [100 µM]	1.09% [100 µM] (active)	-69.5% [100 µM] (active)	7.93% [100 µM] (active)	11.6% [100 µM]	-39.6% [100 µM] (active)	-39.5% [100 µM] (active)	-69.2% [100 µM] (active)	-17.9% [100 µM] (active)	-59.9% [100 µM] (active)	-85.7% [100 µM] (active)	28.9% [100 µM]
O=C(CCCCCCSc1nc(-c2ccc(Cl)cc2)cc(-c2ccc(Cl)cc2)n1)NO	24.2%	26.7%	38.4%	15.9%	14.9%	44.8%	17.1%	7.16% (active)	30.8%	48.4%	22.4%	24.4%	15%	61.1%	2.65% (active)	30.4%	52.6%	28.4%	31.5%
COC(=O)c1cc(O)c2c(c1C(=O)OC)C[C@H]1[C@@H]3CC=C4C[C@@H](O)CC[C@]4(C)[C@H]3CC[C@]21C	46%	70.6%	66%	20.4%	64.6%	18.6%	50%	38.5%	-56.1% (active)	83.1%	79%	20%	28.3%	2.21% (active)	-60.6% (active)	66.8%	-14.5% (active)	8.9% (active)	14.3%
Brc1ccc2c(c1)CN(C1CCCCC1)CO2	96.9%	91.3%	124%	100%	102%	89.3%	108%	110%	117%	116%	111%	89.7%	115%	102%	107%	96.4%	104%	98.2%	120%
Oc1c(CNCCNCc2cc(Cl)cc(Cc3ccccc3)c2O)cc(Cl)cc1Cc1ccccc1	17.4%	9.76% (active)	23.4%	19.4%	8.13% (active)	45.1%	43.7%	13.9%	-3.97% (active)	8.84% (active)	24.2%	13.2%	8.23% (active)	36.2%	17.6%	18.6%	0.247% (active)	2.22% (active)	16%
COc1ccc2c3ccnc(C(F)(F)F)c3n(CCCCN)c2c1	54.6%	52.4%	65.3%	40.1%	47.1%	-22.3% (active)	11.4%	77%	54.5%	10.7%	71.4%	71.1%	43.7%	41.5%	49.8%	67.5%	59.7%	34.6%	37.9%
O=C(Nc1cccc2cccnc12)c1cc(C(=O)c2ccc(Cl)cc2)n2ccc(-c3ccncc3)cc12	102%	91%	95.7%	88.3%	98%	83.9%	88.8%	99.1%	103%	111%	106%	113%	90.7%	110%	104%	97.8%	98.9%	99.7%	97.7%
Nc1nc(Nc2ccccc2)c2ncn(Cc3ccc4c(c3)OCO4)c2n1	62.8%	75.1%	58.1%	40.8%	15.9%	63.9%	43.8%	42%	54.8%	47%	80.9%	15.7%	53%	44%	52.8%	62.8%	43.6%	46%	72.9%
C=C(C)C1CCC2(C(=O)O)CCC3(C)C(CCC4C5(C)CCC(OC(=O)NCc6ccccc6)C(C)(C)C5CCC43C)C12 (stereo not given)	32.3%	44.8%	59.3%	48.4%	29.4%	-4.47% (active)	-6.51% (active)	26.7%	44.8%	13.7%	56.2%	28.5%	72.1%	53.6%	60.2%	65.4%	41.9%	53.5%	29.3%
C=C(C)[C@@H]1CC[C@]2(C(=O)NCCNCCNCCN)CC[C@]3(C)[C@H](CC[C@@H]4[C@@]5(C)CC[C@H](O)C(C)(C)[C@@H]5CC[C@]43C)[C@@H]12	-51.7% [100 µM] (active)	-23.6% [100 µM] (active)	-83.8% [100 µM] (active)	-69.1% [100 µM] (active)	-100% [100 µM] (active)	-65.4% [100 µM] (active)	-57.8% [100 µM] (active)	-64.6% [100 µM] (active)	-83.5% [100 µM] (active)	-19.5% [100 µM] (active)	-8.34% [100 µM] (active)	-15.8% [100 µM] (active)	-100% [100 µM] (active)	-56.9% [100 µM] (active)	-82.9% [100 µM] (active)	-31% [100 µM] (active)	-84.7% [100 µM] (active)	-100% [100 µM] (active)	-39.6% [100 µM] (active)
